# Screening data as filed in PubChem.
# Integrin act MD: activators of alpha7 integrin expression for muscular dystrophy; Potency, µM (series often up to 38.3 µM), actives largely listed as activators; hit rate 0.064% among 350,000; alpha7betagal myoblasts, beta-gal FDG fluorescence, 48 h; AID 624291; active means well fitted activation curve with a large enough effect; inconclusive means small, poorly fitted or top-dose-only effect; inactive means no such curve, though single readings can be large or run the other way; further: nearly all actives have a fitted effect of over 60% in size
#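 Alpha7betagal+/- myoblasts (passage 13) were plated 16-24 hr, then exposed to compounds (1:260 dilution of DMSO stock) for 48 hours at 37C. After MPER lysis, β-galactosidase reporter activity was read as FDG fluorescence (ex 480/em 540) after 30 minutes.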
# D3 antag: antagonists of human D3 dopamine receptor. max response, negative = inhibition, %. hit rate 2.5% among 360,000. D3R cells, DiscoveRx beta-arrestin luminescence, antagonist mode; active compounds read low. P35462; in the data active means max response below about -50%; inconclusive means no clear call, values can overlap the other calls
# Target sequence (P35462 whole entry, looked up): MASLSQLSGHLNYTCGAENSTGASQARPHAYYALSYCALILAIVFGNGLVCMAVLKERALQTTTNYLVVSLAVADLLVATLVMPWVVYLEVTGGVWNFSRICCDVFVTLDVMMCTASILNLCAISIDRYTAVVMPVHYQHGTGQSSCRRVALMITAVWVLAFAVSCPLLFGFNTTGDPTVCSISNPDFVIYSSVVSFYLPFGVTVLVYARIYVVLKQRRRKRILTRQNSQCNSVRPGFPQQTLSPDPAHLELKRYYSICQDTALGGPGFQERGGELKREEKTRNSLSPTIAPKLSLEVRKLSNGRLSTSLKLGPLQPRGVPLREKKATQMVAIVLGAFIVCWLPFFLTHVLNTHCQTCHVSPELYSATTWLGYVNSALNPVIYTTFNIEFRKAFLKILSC
#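 Cells expressing the human receptor were seeded at 1500 cells/well, incubated overnight at 37 degrees C in 5% CO2, then exposed to library compounds with dopamine controls for 90 minutes at 37 degrees C before luminescent detection.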
# D3 ag: agonists of human D3 dopamine receptor. P35462. D3R DiscoveRx beta-arrestin cells, luminescence, 90 min. max activation, %. hit rate 0.58% among 410,000. AID 652048; in the data active means max activation above about 30%
#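 Cells at 1500/well, incubated overnight, then treated with pinned compounds (dopamine as control) for 90 min at 37 degrees C. DiscoveRx reagent added for 30 - 60 minutes at room temperature; luminescence read.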
# Hits are given with their value; - = inactive; ? = inconclusive; . = no result shown; ! = not confirmed by another sample; [ ] = dose if it differs, or a comment. Compounds with a hit are over-represented: about 2.9% of the library has one in this group of screens.
SMILES,Integrin act MD,D3 antag,D3 ag
O=C(CSCc1c(Cl)cccc1Cl)Nc1cccnc1,-,-,-
Cc1cc(Cl)ccc1NC(=O)CCC(=O)N/N=C/c1cc([N+](=O)[O-])ccc1O,-,-55.9,-
CC1(NC(=O)CC(c2ccccc2)(c2ccccc2)c2ccccc2)CCN(Cc2ccc(-c3ccccc3)cc2)C1=O (centres undefined),-,-,-
COc1ccc(-c2nc3n(n2)C(c2ccncc2)C(C(N)=O)=C(C)N3)cc1 (centres undefined),-,-59,-
CN(C)CCN1CCN(C2CN(Cc3cn(Cc4ccc(C(F)(F)F)cc4)nn3)S(=O)(=O)C2)CC1 (centres undefined),.,?,-
O=C(CO/N=C1\CCCc2nonc21)Nc1ccc(Br)cc1,-,-83,-
COc1cc2c(cc1NC(=O)c1cc(-c3ccncc3)nc3ccccc13)oc1ccccc12,-,-,-
CC(C)CN1CCC(=O)N([C@H](COc2ccccc2)c2ccccc2)CC1,-,-69.9,-
CCCN(CCC)CCCOC(=O)c1ccc(Cl)cc1Cl,-,-69,-
CN(CCO)c1ccc(C(C(=O)c2ccccc2)c2ccc(N(C)CCO)cc2)cc1,-,-,-
CCC(/C=C1\Sc2ccc(OC)cc2N1CC)=C\c1sc2ccc(OC)cc2[n+]1CCCS(=O)(=O)[O-],-,-,-
COc1ccc([C@H]2/C=C\CN(S(C)(=O)=O)[C@@H](C)C(=O)N2Cc2ccc(F)cc2)cc1,-,-,-
Cc1cc(C(=O)COC(=O)c2ccc(O)cc2O)c(C)n1-c1ccccc1,-,-,-
O=C(Nc1cccc(F)c1)Nc1nnc([C@@H]2C[C@H](O)[C@@H](CO)O2)s1,.,-,-
CCO[C@H]1OC(C(=O)N2CCOCC2)=C[C@@H](C2CC2)[C@@H]1CCCO,-,-55,-
CN(C)C(=O)c1ccc(OCC(F)(F)F)nc1,-,-,-
CN(CC(=O)Nc1cccc(S(=O)(=O)N(C)C)c1)Cc1ccccc1,-,-,-
O=S(=O)(c1ccccc1)c1nc(-c2ccccc2)oc1NCc1cccnc1,-,-,-
C=CCNCCOc1c(C)cc(C)cc1Cl,-,?,-
Cc1csc(-c2nc3ccccc3n2C(C(=O)Nc2c(C)cccc2C)C2CC2)c1 (centres undefined),.,-,-
CC1=NN(c2ccccc2)C(=O)/C1=C/C=C/C=C/N(C)C,-,-69,-
O=[N+]([O-])c1ccc(S(=O)(=O)c2ccccc2)nc1,-,-151.1,-
COc1ccc2cc(/C=C/C(=O)N3CCN(CC(=O)N4CCCCCC4)CC3)ccc2c1,-,-,35.8
CCc1ccc(OCC(O)CN2CCN(c3ccccc3)CC2)cc1 (centres undefined),-,-57!,41!
Cc1ccc(NC(=S)NNC(=O)c2cn(C)nc2C)cc1,-,-67,-
SMILES,Integrin act MD,D3 antag,D3 ag
Nc1nc2n(n1)C(c1cccs1)CC(c1ccc(F)cc1)N2 (centres undefined),-[7.66 µM],-,-
Cc1nc(N)sc1-c1csc(Nc2cccc(C(=O)O)c2)n1,?,-,-
CCN1CCN(Cc2ccc(NC(=O)c3ccc(C)c(NC(=O)C(=O)c4c[nH]c5ccccc45)c3)cc2C(F)(F)F)CC1,-,-72.3!,-
CC(C)(C)NCc1cc(Cl)ccc1OCc1ccccc1F,-,-,-
COC(=O)c1c(-c2ccc(Cl)cc2)noc1N1CCN(c2cccc(C)c2C)CC1,.,.,-
Cc1ccc2oc(/N=C(\N)NC(=O)C(C)(C)C)nc2c1,-,-52,-
Cc1ccc(NC(=O)Cn2c(=O)n(CCC(=O)NCc3ccccc3Cl)c(=O)c3ccccc32)cc1,.,.,-
CCN(CC)C(=O)C(=O)N/N=C/c1cccc(Br)c1,-,-,-
CCc1nnc(NC(=O)c2ccc(S(=O)(=O)N(C)Cc3ccccc3)cc2)o1,-,-,-
COc1ccc(C(CNC(=O)c2ccc(C)c(S(=O)(=O)Nc3ccccc3OC)c2)N2CCCC2)cc1 (centres undefined),-,-92.9,-
O=C1CCC(=O)N1OCCCOc1ccc(Br)cc1Cl,-,-,-
CCOc1ccc(S(=O)(=O)Nc2cccc(C(=O)NCC(c3ccco3)N(C)C)c2)cc1 (centres undefined),-,-56,-
CCCn1c(C)cc(-c2csc(N)n2)c1C,-,-,-
COc1cc(/C=C/c2ccc3cccc(OC)c3n2)c(O)c([N+](=O)[O-])c1,-,-,-
COc1ccc2[nH]c(=O)c(-c3noc(-c4ccccc4)n3)cc2c1,?,-,-
Cc1ccc(C(=O)Nc2nnc(S(=O)(=O)Nc3ccccc3C)s2)cc1C,-,-,-
Cc1cccn2c(Nc3ccccc3)c(-c3ccccn3)nc12,-,-,-
O=C(c1nc2ccc(Cl)cn2c1CN1CCC(O)CC1)N1CCc2ccccc2C1,-,-,-
CN1CCc2nc(SCc3ccc(Cl)cc3)c(C#N)c(-c3cccs3)c2C1,-,-60,-
Cc1ccccc1NC(=O)COC(=O)Cc1cccc(C(F)(F)F)c1,-,-,-
Cc1ccc(C)c(S(=O)(=O)N2CCN(Cc3ccc(O)c4ncccc34)CC2)c1,-,-,-
CCOC(=O)C1CCCN(Cc2ccc(OC)c(OCc3ccccc3)c2)C1 (centres undefined),-,-84,-
COc1ccc(NCc2nc3ccccc3n2CCOc2ccc(C)cc2)cc1,-,-51.9,-
OC(COc1cccc2ccccc12)CN1CCN(c2ccccc2)CC1 (centres undefined),-,-54.4,34.9
CC(C)c1ccccc1NC(=O)CNCCOc1ccccc1F,-,?,43.9
SMILES,Integrin act MD,D3 antag,D3 ag
CC(Oc1ccccc1)C(=O)NC1CCCCCCC1 (centres undefined),-,-,-
COCCCNc1ncnc2c1sc1nc(-c3ccco3)c3c(c12)CC(C)(C)OC3,-,-,60
Cc1nc2cc(C(=O)O)ccc2n1-c1ccc(C(C)C)cc1,.,.,-
O=C1NC(=O)/C(=C\c2ccsc2)N1,-,-,-
CCN1CCN(Cc2ccc(NC(=O)c3ccc(C)c(NC(=O)c4ccc5n[nH]nc5c4)c3)cc2C(F)(F)F)CC1,-,?,-
Oc1cc2c(cc1CN1CCc3ccccc3C1)OCO2,-,?,-
O=C1CCc2cc(S(=O)(=O)N3CCCCC3)cc3c2N1CC3,-,-,-
CC(O)CNc1nc(NCc2ccccc2)c2cnn(C)c2n1 (centres undefined),-,-,-
CCOc1ccc(N2CC(O)Cn3c2nc2c3c(=O)n(CCCc3ccccc3)c(=O)n2C)cc1 (centres undefined),-,-,-
CCc1ccc(NC(=O)CSc2nc3c(sc4ccccc43)c(=O)n2CCCOC(C)C)cc1,.,.,-
COc1ccc2ccccc2c1/C=N/NC(=O)c1ccc(C)nc1,-,-,-
COc1ccccc1Nc1nnc(SCC(=O)NC(=O)Nc2ccc3c(c2)OCCO3)s1,-,-,-
COc1ccc(S(=O)(=O)/N=C2\C=C(Nc3ccc(O)cc3)C(=O)c3ccccc32)cc1,-,-80,-
COc1cccc(/C=N/NC(=O)c2cnccn2)c1,-,-,-
Cc1ccc(-c2cc(-c3ccccc3)c(C#N)c(Br)n2)cc1,-,-,-
Cc1cc(-c2ccccc2)n2nc(N)nc2n1,13µM,-,-
CCCCN(CCCC)Cc1cc2ccccc2c2c1COC2,-,-,-
